PubChem BioAssay AID2284352 (EPA ToxCast)
Results filed as inconclusive are left out. Calls of active or inactive are those of the source. Rule for the calls: active = hit-call score of the fitted dose curve at least 0.9, where 1 is the maximum; inconclusive = response in the unintended direction; inactive = score below 0.9.

The compounds below were run on rainbow trout Peroxisome Proliferator-activated Receptor gamma (PPARg), gene 110528708 (assay: ATG_rtPPARg_EcoTox2: Attagene TRANS-FACTORIAL EcoTox-2 HepG2 Assay for rainbow trout Peroxisome Proliferator-activated Receptor gamma (PPARg)).
Procedure: ATG_EcoTox2 is a cell-based, multiplexed assay created by modifying the existing Attagene TRANS-FACTORIAL system to include a panel of nuclear receptors from some or all the following species: human (Homo sapiens), african clawed frog (Xenopus laevis), rainbow trout (Oncorhynchus mykiss), japanese medaka (Oryzias latipes), and zebrafish (Danio rerio). The ECOTOX2-FACTORIAL format uses HepG2, a human liver cell line, with measurements taken at 24 hours after chemical dosing in a 24-well plate. ATG_rtPPARg_EcoTox2 is one of 29 assay components calculated in the ATG_EcoTox2 assay. It is designed to make measurements of mRNA induction, a form of inducible reporter, as detected with fluorescence intensity signals by Reverse transcription polymerase chain reaction (RT-PCR) and Capillary electrophoresis technology.The assay endpoint ATG_rtPPARg_EcoTox2 was analyzed in the positive analysis fitting direction relative to DMSO as the negative control and baseline of activity. Using a type of inducible reporter, measures of mRNA for gain-of-signal activity can be used to understand the reporter gene at the transcription factor-level as they relate to the gene PPARg. Furthermore, this assay endpoint can be referred to as a primary readout, because this assay has produced multiple assay endpoints where this one serves a reporter gene function. […]
Human liver HepG2 cells are transiently transfected with multiple reporter transcription units (MRTUs) in 6-well plates using FuGene 6 reagent (Roche; 3 ml FuGene/1 mg DNA). […] A major difference between the CIS and TRANS system is that in CIS activities of endogenous TFs are measured, whereas the TRANS assay evaluates changes in activities of exogenous, chimeric NR-Gal4 proteins. […] The fragments were purified using Qiaquick PCR columns (Qiagen), analyzed on an ABI 3130xL genetic analyzer (Applied Biosystems) with peak positions identified by using a set of X-rhodamine (ROX)-labeled MapMarker1000 molecular weight standards (BioVentures). […]
In the case of `O=C(O)C(F)(F)C(F)(F)C(F)(F)C(F)(F)C(F)(F)C(F)(F)C(F)(F)F`, the outcome is reported as “inactive”. In the case of `O=S(=O)(O)C(F)(F)C(F)(F)C(F)(F)C(F)(F)C(F)(F)C(F)(F)F`, the outcome is reported as “inactive”. With `CCCCOCN(C(=O)CCl)c1c(CC)cccc1CC` the outcome was “inactive”.
